# In the library only some 8.8% were active in any assay of this set; here they are far more common.
# HttQ103 aggreg: inhibitors of mutant huntingtin aggregate formation in PC12 cells | PC12 HttQ103-GFP aggregates, Acumen cytometry, 40 h | Potency, µM (titrated, usually from 46.1 µM), usual class: inhibitors | 220,000 tested, 1.1% active | AID 1688; active means well fitted curve in the direction sought with a large enough effect; inconclusive means small, poorly fitted or top-dose-only effect, or another doubt; inactive means no such curve, though single readings can be large; an effect the other way counts as inactive or inconclusive; further: nearly all actives have a fitted effect of over 60% in size
#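 Multiplexed with ATP-based cell death, this channel scores GFP aggregates in PC12 cells expressing inducible HTTex1-Q103-GFP. Induction used 100 nM tebufenozide; compounds were tested in concentration series.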
# HTT ATP protect: cytoprotection in Huntington HTT-Q103 PC12 cell model. PC12 HTT-Q103 induced, cytoprotection, ATP luminescence, 40 h. AID 1471. Potency, µM (series often up to 56.4 µM), usual class: activators. 230,000 tested, 0.14% active; active means well fitted curve in the direction sought with a large enough effect; inconclusive means small, poorly fitted or top-dose-only effect, or another doubt; inactive means no such curve, though single readings can be large; an effect the other way counts as inactive or inconclusive; further: nearly all actives have a fitted effect of over 45% in size
#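 ATP quantification (ATPlite) reports survival of PC12 cells in which tebufenozide, 100 nM final, switches on Htt exon 1 with 103 glutamines linked to GFP; compounds are titrated.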
# ALDH1A1 inh: ALDH1A1 (human) enzyme inhibition; P00352; Purified ALDH1A1, NADH fluorescence, propionaldehyde substrate; Potency, µM (highest dose often 75.3 µM), most hits filed as inhibitors; 220,000 tested, 7.3% active
# Target sequence (P00352 whole entry, looked up): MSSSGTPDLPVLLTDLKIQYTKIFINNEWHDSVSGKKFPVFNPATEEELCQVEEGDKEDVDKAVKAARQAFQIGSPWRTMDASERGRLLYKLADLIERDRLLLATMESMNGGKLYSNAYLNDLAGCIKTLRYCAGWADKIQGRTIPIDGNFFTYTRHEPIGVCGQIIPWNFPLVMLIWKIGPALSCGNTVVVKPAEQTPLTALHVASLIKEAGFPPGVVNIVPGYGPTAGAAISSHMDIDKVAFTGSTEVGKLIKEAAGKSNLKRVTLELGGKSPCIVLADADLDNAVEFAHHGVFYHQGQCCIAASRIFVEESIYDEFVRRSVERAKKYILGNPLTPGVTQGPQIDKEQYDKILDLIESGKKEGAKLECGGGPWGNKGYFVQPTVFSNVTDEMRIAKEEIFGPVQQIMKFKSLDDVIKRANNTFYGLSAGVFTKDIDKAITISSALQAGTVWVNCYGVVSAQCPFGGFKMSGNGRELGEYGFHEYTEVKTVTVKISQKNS
# HPGD inh: HPGD (human) dehydrogenase inhibition | Potency, µM, hits mostly inhibitors | 150,000 tested, 4.3% active | purified HPGD, NADH fluorescence kinetic, PGE2 substrate
#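 NADH formation kinetics: reaction with 30 uM PGE2 and 1 mM NAD+ (final), 20 nM enzyme, Tris-HCl pH 8 with Tween 20, after 15 min compound preincubation at room temperature. Fluorescence change, last versus first of five reads.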
# LMNA splice mod: modulators of lamin A splicing; HeLa LMNA splicing GFP/RFP minigene ratio, 48 h; Potency, µM (top dose mostly 46.1 µM), actives largely listed as inhibitors; 200,000 tested, 0.01% active; AID 1487; active means well fitted inhibition curve with a large enough effect in the signal ratio, with a control signal flat, not every such curve was filed as active; inconclusive means small, poorly fitted or top-dose-only effect, or effect the other way, or a change in a side signal; the % refers to the signal ratio
#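 S3 HeLa stable clones carrying a lamin A-EGFP splicing minigene plus DsRed2 were seeded at 600 cells/well in Opti-MEM with 2% FBS, pin-dosed and incubated 48 h at 37°C. Acumen cytometry (488 nm) gave the GFP/RFP total-intensity ratio.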
# A number is an active result; – = inactive; ? = inconclusive; · = not tested or not shown; ! = not confirmed by another sample; [ ] = dose if it differs, or a comment. Unless noted, the call rests on the fitted dose curve; in most records, active means well fitted inhibition curve with a large enough effect (not every such curve was filed as active); inconclusive means small, poorly fitted or top-dose-only effect, or another doubt; inactive means no such curve, though single readings can be large or run the other way.
SMILES,HttQ103 aggreg,HTT ATP protect,ALDH1A1 inh,HPGD inh,LMNA splice mod
CCOc1ccc(CC(=O)NCCc2csc(-c3ccc(C(F)(F)F)cc3)n2)cc1,·,·,·,·,–
O=S(=O)(Cc1ccccc1)/C1=C(\N2CCOCC2)CCCCCC1,–,–[0.074 µM],12.6µM,–,?
NS(=O)(=O)c1ccc(CCNC(=O)CSc2nc3ccccc3c(=O)n2CCC(=O)N2CCCCC2)cc1,–,–,7.9µM,·,·
CCOC(=O)c1c(C)[nH]c(-c2csc(N)n2)c1C,?,–,11.2µM,·,·
CCOCCCNC(=O)/C(C#N)=C/c1cc(OC)c(O)c([N+](=O)[O-])c1,–,–,12.6µM,·,·
Nc1nc(=O)c2[nH]cnc2n1O,·,–[10 µM],–[13.5 µM],–,·
c1cn(-c2ncnc3sc4c(c23)CCCC4)cn1,11µM,–[10 µM],?,–,–
CCc1cnc2c(c1SCC(=O)Nc1ccc(OC)c(OC)c1)c(=O)n(C)c(=O)n2C,·,·,·,·,–
S=c1[nH]nc(Cc2cccs2)n1-c1cccc2ccccc12,–,–[10 µM],–,25.1µM,–
COC(=O)[C@@H]1C[C@H]1[C@@H](NC(=O)OCc1ccccc1)c1ccccc1,·,–,·,·,·
C=CCSC1=C(C#N)C(c2ccccc2)CC(=O)N1 (stereo unspecified),–,–[10 µM],?,–,–
Cc1ccc(-c2noc(CCC(=O)NC3CCCc4ccccc43)n2)cc1 (stereo unspecified),3.2µM,·,?,–,?
O=C(CCCC(=O)NCc1ccc(F)cc1)NCc1ccc(F)cc1,–[9.22 µM],–[10 µM],–,·,?
COCCCNC(=O)CN(c1cc(Cl)ccc1OC)S(C)(=O)=O,·,·,–,·,·
O=C(COC(=O)c1ccc(Cl)nc1)Nc1ccccc1OC(F)F,–,–,–,·,–
Cc1cc(F)ccc1NCc1cc2c(cc1[N+](=O)[O-])OCO2,–,–[10 µM],11µM,–,–
COCc1cc(C)nc(SCC[N+](C)(C)CC(=O)Nc2cccc(C(F)(F)F)c2)c1C#N,?,–,11µM,·,·
O=C(NCCSc1c[nH]c2ccccc12)c1c(F)cccc1F,–[9.22 µM],–[10 µM],–,·,·
C=CCN1C(=O)/C(=C\c2ccco2)C(C(=O)OC)=C1C,–,–[10 µM],–,32µM,–
CCCC(C)NC(=O)c1ccc(F)cc1 (stereo unspecified),–,–,40µM,?,–
Cc1ccc(C)c(N2CCN(CCCNC(=O)Cn3cccc3C(=O)c3ccccc3C)CC2)c1,16µM,–,–,·,·
COc1cc(C(=O)NC2CCN(Cc3nnnn3Cc3cccs3)CC2)cc(OC)c1OC,–,–[10 µM],8.9µM,–,–
CC1CN(C(=O)c2cc3cc([N+](=O)[O-])ccc3oc2=O)CC(C)O1 (stereo unspecified),–[9.22 µM],–[10 µM],?,·,?
S=c1[nH]nc(-c2ccccc2)c2ccccc12,·,·,8.9µM,·,–
COc1cc2c(Nc3ccc(Br)cc3F)ncnc2cc1OCC1CCN(C)CC1,13µM,–,·,·,·
SMILES,HttQ103 aggreg,HTT ATP protect,ALDH1A1 inh,HPGD inh,LMNA splice mod
COC(=O)CSc1nnnn1-c1ccccc1,–,–,–,–,–
CN(C)S(=O)(=O)c1cc(C(=O)OCCn2cnc3c2c(=O)n(C)c(=O)n3C)ccc1Cl,–,–[10 µM],?,·,–
O=C(Nc1ccon1)c1ccc2c(c1)OCO2,?,–[10 µM],–,18µM,–
O=C(NCc1ccc2c(c1)OCO2)C1CCN(S(=O)(=O)N2CCOCC2)CC1,–,·,?,–,–
CSC1=N/C(=C\c2ccccc2F)C(=O)S1,–,–,–,·,–
CS(=O)(=O)N(CC(=O)Nc1ccccc1C(=O)N1CCCC1)c1cccc([N+](=O)[O-])c1,–[9.22 µM],–,16µM,·,–
COc1cc(C(C)=O)ccc1OCCN1CCC(Cc2ccccc2)CC1,–,–,?,·,·
CN(C)CCn1c(C(=O)Nc2ccccc2)cc2ccccc21,3.2µM,–,–,·,–
N[C@@H](Cc1c[nH]c2ccc(O)cc12)C(=O)O,–,–,28µM!,–,?
COc1ccccc1C(CCN(Cc1ccccc1)C(C)=O)c1ccco1 (stereo unspecified),–[9.22 µM],–[10 µM],·,·,?
O=C(NC1=NCCS1)c1ccc([N+](=O)[O-])cc1Cl,–,–,–,·,·
O=[N+]([O-])c1c(NCCO)cc(N2CCCCC2)c2nonc12,–[9.22 µM],–[10 µM],?,·,–
CCOC(=O)C1(Cc2cccc(OC)c2)CCN(Cc2ccc(C)s2)CC1,–[9.22 µM],–[10 µM],–,·,·

# High-throughput results as filed in PubChem.
